# Assay outcomes: PubChem BioAssay, National Center for Advancing Translational Sciences (NCATS)
# Pf growth 48h: P. falciparum growth inhibition at 48 hours (one generation); Potency, µM (series often up to 28.7 µM), inactives show at the highest dose activity change, negative = inhibition, most hits filed as inhibitors; hit rate 5.9% among 310,000; P. falciparum luciferase growth in erythrocytes, 48 h; AID 504832
#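 Cell-based growth assay: transgenic P. falciparum expressing firefly luciferase, cultured in red cells within RPMI 1640 containing 0.5% w/v Albumax, 24 mM bicarbonate and gentamycin. A drop in luciferase activity indicates inhibition.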
# Pf growth 96h: inhibits malaria parasite growth, 96 h; P. falciparum luciferase reporter growth, 96 h; Potency, µM (highest dose often 28.7 µM), without a hit: top-dose activity change, negative = inhibition, most hits filed as inhibitors; hit rate 6.9% among 320,000; AID 504834
#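 Cell-based qHTS: luciferase-tagged P. falciparum in erythrocytes (2% hematocrit, 0.05% parasitemia final) incubated with compounds for 96 hours, 37 C, 5% CO2; luciferase detection reagent then added and luminescence measured.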
# AMA1 RON2 block: disrupts binding of P. falciparum AMA1 to RON2. Potency, µM (highest dose often 58.2 µM), for the others: top-dose activity change, negative = inhibition, usual class: inhibitors. AlphaScreen AMA1-biotinylated RON2 peptide binding. hit rate 0.2% among 360,000;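 also: 0% = vehicle wells and -100% = peptide control; nearly all actives have a fitted effect of over 45% in size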
#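 AMA1 (3D7) with his tag at 25 nM final met compounds first, then biotinylated RON2 peptide at 25 nM; detection used donor plus acceptor beads, 10 µg/mL apiece, read by AlphaScreen after 30 min at room temperature.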
# HCV inh: blocks hepatitis C virus | Huh7.5.1 HCVcc-Cre infection, luciferase reporter, 44 h | hit rate 3.4% among 340,000 | AID 651820 | Potency, µM (top dose mostly 41.8 µM), without a hit: top-dose activity change, negative = inhibition, actives largely listed as inhibitors
#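 Cells seeded at 1,000/well and cultured 4 h, then compounds added followed by HCVcc-Cre virus (~0.5 moi). After 44 h further culture, luciferase substrate was added, plates held 15 min at room temperature, and luminescence read for 15 sec.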
# * hit, by the source's call; ? = inconclusive; · = no result given. Rows were chosen to be rich in hits. Some 11% of all compounds tested hit in one or more screens of this group. Calls follow the shape of the dose curve; as a rule, active = well fitted curve in the direction sought with a large enough effect; inconclusive = small, poorly fitted or top-dose-only effect, or another doubt; inactive = no such curve, though single readings can be large; an effect the other way counts as inactive or inconclusive. Unless noted, % is scaled to controls: 0 for no effect and ±100 for the full control effect; potency is read from the fitted curve at half-maximal effect.
SMILES,Pf growth 48h,Pf growth 96h,AMA1 RON2 block,HCV inh
CCc1ccc(NC(=O)CSc2nc3ccccc3nc2N2CCCC2)cc1,-10%,2.6µM*,55%,-9%
CCc1ccc(C(=O)Nc2ccc(OC)c(S(=O)(=O)N3CCCCC3)c2)cc1,?,?,0%,4.5µM*
COC(=O)c1ccc(CSc2ccc3nnc(-c4cccc(F)c4)n3n2)o1,12µM*,?,0%,1%
Cn1c2c(c(=O)n(C)c1=O)C(c1ccc(Br)cc1)C(C#N)=C(N)N2 (stereo unspecified),53%,?,2%,-5%
O=P1(NC2CCCC2)OCC2(CO1)COP(=O)(NC1CCCC1)OC2 (stereo unspecified),·,·,23%,31%
CCOC(=O)N1CCC(N2CCCC(C(=O)c3ccc4cc(OC)ccc4c3)C2)CC1 (stereo unspecified),8.3µM*,?,-15%,?
C#CCn1c(S(=O)(=O)Cc2ccccc2Cl)nc(-c2ccccc2)c1-c1ccccc1,8.3µM*,?,-1%,5%
COc1ccccc1C(=O)Nc1ccnn1C1CCN(Cc2cn(C)c3ccccc23)CC1,?,-17%,-10%,?
Cc1cc(C)cc(NC(=O)COC(=O)Cn2cnc3c2c(=O)n(C)c(=O)n3C)c1,-6%,-1%,-16%,-4%
COc1ccc(-n2nnnc2SC(C)C(N)=O)cc1 (stereo unspecified),1%,12µM*,-4%,16%
CCc1noc(C)c1C(=O)NC1CC(C)(C)Cc2c1cnn2-c1ccccc1 (stereo unspecified),-23%,9.3µM*,·,·
C=C1CC(COc2ccc3c(C)c(Cl)c(=O)oc3c2)(c2ccccc2)OC1=O (stereo unspecified),·,·,-4%,?
COc1ccc2c(c1)[C@H]1[C@H](CO2)[C@H](c2ccccc2)[C@]2(C)C(=O)Nc3ccc(Cl)cc3C(=O)N12,·,·,-23%,?
C#CCNC(=O)C[C@@H]1C[C@@]2(C(=O)OCC)CCCC=C2N(Cc2ccc3c(c2)OCO3)C1=O,·,·,49%,·
CN1c2ccccc2N(C)C1c1ccc2c(c1)OCO2,4.7µM*,28%,0%,5%
CCOC(=O)Cn1c(-c2cccnc2)nc(-c2ccccc2)c1-c1ccccc1,4.1µM*,2.3µM*,-20%,-18%
COc1ccc(NC(=O)C2CCCN2S(=O)(=O)c2cccc3nsnc23)c(OC)c1 (stereo unspecified),?,10µM*,2%,5%
CSC1=NC(C(Cl)(Cl)Cl)N=C(c2ccc(C)cc2)N1 (stereo unspecified),12µM*,?,0%,?
CCOC(=O)CN1C(=O)CN(c2ccc(C)cc2)C1=O,83%,-1%,-2%,30%
COc1ccc(C2(O)CC3CCC(C2)N3c2cc(C)nc(-c3ccccc3)n2)cc1 (stereo unspecified),12µM*,·,-12%,?
COc1ccc(OCc2nnc(SC(C)C(=O)Nc3ccc(N4CCOCC4)cc3)n2C)cc1 (stereo unspecified),·,·,5%,4%
Cc1cccc(C(=Cc2ccc([N+](=O)[O-])cc2)C(=O)O)c1,·,·,-6%,·
COc1ccc2c(c1)OC[C@H]1[C@H]2N2C(=O)c3cc(C)ccc3NC(=O)[C@@]2(C)[C@H]1c1ccccc1,·,·,-1%,?
O=C(Cn1cnc2ccccc21)NCc1ccccc1,17%,·,-8%,-27%
CCc1ccc(CN2CCN(Cc3cc(Br)ccc3O)CC2)cc1,0.23µM*,1.2µM*,?,-28%
SMILES,Pf growth 48h,Pf growth 96h,AMA1 RON2 block,HCV inh
CCC(C)(C)C1CCC2(CC1)NC(=O)N(CC(=O)N1CCN(C(=O)c3ccco3)CC1)C2=O (stereo unspecified),?,-14%,0%,?
CN(c1cccc(NC(=O)COc2ccc(Cl)cc2Cl)c1)S(C)(=O)=O,152%,108%,4%,-29%
Cc1csc(NC(=O)c2ccc(C)c(S(=O)(=O)N3CCCCC3)c2)n1,3.3µM*,4.1µM*,-12%,-27%
COc1ccc(CN(C)C(=O)c2cccc(NC(=O)CC3SC(N4CCCCC4)=NC3=O)c2)c(OC)c1 (stereo unspecified),·,·,5%,8.9µM*
O=C(Nc1cc(-c2ccccc2)nn1C1CCCCC1)c1ccc(Cl)cc1,·,·,4%,2.5µM*
Cc1nn(C(C)C(=O)NCc2ccco2)c(C)c1[N+](=O)[O-] (stereo unspecified),-5%,-7%,-3%,10%
CC1OC(OC2C(O)CC(OC3C(O)CC(OC4CCC5(C)C(CCC6C5CCC5(C)C(C7=CC(=O)OC7)CCC65O)C4)OC3C)OC2C)CC(O)C1O (stereo unspecified),15µM*,4.8µM*,·,·
Cc1ccc(-c2nc3c4ccccc4ccn3c2CN2CCCCC2)cc1,9.3µM*,-14%,-7%,-16%
COc1ccc(Cc2nnc3n2N=C(c2cc4ccccc4o2)CS3)cc1OC,·,·,-2%,1%
CCCC(=O)Nc1cccc(NC(=O)c2ccc([N+](=O)[O-])cc2Cl)c1,-4%,-26%,0%,7.9µM*
COC(=O)C1=CN(c2ccc(N3CCOCC3)cc2)C(N)=C(C#N)C1c1cccc(F)c1 (stereo unspecified),·,·,2%,·
Cc1ccc(S(=O)(=O)N2CCOCC2)cc1NC(=O)COC(=O)CCc1c[nH]c2ccccc12,·,·,-4%,?
CCOc1ccc(S(=O)(=O)NCc2ccccn2)cc1NC(=O)c1ccccc1F,-16%,13%,-3%,-13%
CCOC(=O)c1c(S(=O)(=O)Nc2ccc(C)c(F)c2)c(C)n(C)c1C,12%,9.3µM*,5%,22%
C=CCn1c(C(CCCC)CC(C)O)n[nH]c1=S (stereo unspecified),1%,8%,-4%,26%
O=C(Cn1cnc2ccccc21)Nc1ccc(SC(F)F)cc1,-25%,-6%,2%,8.9µM*
CCOC(=O)C1CCN(Cc2cc(C(C)C)c(O)c(C(C)C)c2)CC1,?,0.41µM*,-12%,1%
CSc1nc(-c2ccc(C)cc2)nc(C(Cl)Cl)n1,6%,67%,0%,3.2µM*
CCN(CC)S(=O)(=O)c1ccc2oc(SCC3CN=C(c4ccc(OC)cc4)S3)nc2c1 (stereo unspecified),?,79%,1%,11µM*
O=C(NCCn1c(C(F)(F)F)nc2cc(C(F)(F)F)ccc21)[C@H]1CCCN1c1nc(CN2CCCCC2)cs1,?,?,4%,-12%
O=C(Nc1cccc(S(=O)(=O)C(F)F)c1)c1ccc(S(=O)(=O)N2CCCC2)cc1,-21%,-12%,-12%,5µM*
CCCSc1nnc(CNC(=O)C23CC4CC(CC(C4)C2)C3)n1Cc1ccccc1,13µM*,?,10%,-9%
C/C=C\C(=O)Nc1cccc(C2=NOC3(C2)C[C@@H](C(N)=O)N(C(=O)c2ccc(OC)cc2)C3)c1 (stereo partly specified),32%,46%,5%,7%
CCOc1ccc(-c2cccc(NC(=O)c3cccs3)c2)nn1,5.2µM*,3.7µM*,19%,?
COc1ccccc1CNC(=S)Nc1ccc(S(N)(=O)=O)cc1,0%,25%,0%,?
O=C(c1ccc(CNS(=O)(=O)c2ccc(F)cc2)cc1)N1CCCCCC1,·,·,-6%,·
CC(C)(C)OC(=O)N(Cc1ccccc1)Cc1cccc(OCc2cccc(NC(=O)C3CC3)c2)c1,·,·,8%,1.3µM*
COCCNC(=S)N1CCc2cc(OC)c(OC)cc2C1c1cccs1 (stereo unspecified),2.9µM*,5.9µM*,-6%,5%
CCn1c(CSc2ncccn2)nnc1SCC(=O)N1CCc2ccccc21,?,4.7µM*,2%,-13%
